Most compounds without a hit are left out; they make up all but 17% or so of the library.
HT1080 IDH1KD tx – kills HT-1080 cells with IDH1 knockdown; AID 686971; hit rate 2% among 360,000; Potency, µM (series often up to 46.1 µM), without a hit: at the top dose activity, negative = toxicity, most hits filed as cytotoxic; HT-1080 IDH1 knockdown viability, ATP luminescence, 48 h;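 note: 0% = DMSO wells and -100% = cell-free medium wells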
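IDH1KD HT-1080 cells, 750/well, RPMI + 5% FBS; compound pinned after 2 h settling; 48 h, 37 °C; CellTiter-Glo luminescence; % activity normalised to DMSO and no-cell wells; curves fitted, classed by r2 and efficacy.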
HepG2 viability – kills HepG2 cells in TGF-b inhibitor counter-screen; AID 588856; HepG2 CAGA-GFP viability, ATP luminescence, 18 h; hit rate 0.76% among 410,000; Potency, µM (series often up to 46.1 µM), inactives show at the highest dose activity change, negative = cytotoxicity, most hits filed as cytotoxic
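CellTiter-Glo luminescence gave cytotoxicity after 18 hours at 37 degrees C. The cells were HepG2 CAGA-GFP in 1% FBS DMEM, stimulated with 500 pg/mL TGF-beta after compound addition. %Activity was normalised to no-cell wells (complete cell-killing) and DMSO (no toxicity), and curves were fitted and classified.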
TGFb inhibitor – TGF-b pathway inhibition. HepG2 CAGA-GFP TGF-b/SMAD3 reporter, GFP fluorescence, 18 h; TGF-beta stimulated, 500 pg/mL final. Potency, µM (titrated, usually from 46.1 µM), for the others: at the top dose activity, negative = inhibition, hits mostly inhibitors. hit rate 1.2% among 410,000. AID 588855; note: % is set by controls: 0 for no effect and ±100 for the full control effect; nearly all actives have a fitted effect of over 65% in size
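Using HEPG2 CAGA-GFP reporter cells at 1000 cells/well, we pinned test compounds, stimulated with recombinant TGF-beta (500 pg/mL final) and measured total well GFP after 18 h.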
TDP1 cell noCPT – qHTS for Inhibitors of human tyrosyl-DNA phosphodiesterase 1 (TDP1): qHTS in cells in absence of CPT; DT40 Tdp1-/- hTDP1 cells, no CPT, ATP luminescence, 48 h; Potency, µM (highest dose often 46.2 µM), inactives show at the highest dose activity change, negative = growth inhibition, most hits filed as inhibitors; hit rate 15% among 420,000; note: % is set by controls: 0 for no effect and ±100 for the full control effect; nearly all actives have a fitted effect of over 55% in size
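Luminescent ATP content (CellTiter-Glo) served as the growth readout. Knockout chicken DT40 cells expressing human TDP1 were exposed to compounds without camptothecin for a minimum 48 hr at 37 °C.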
HT1080-NT tox – kills 2HG-producing HT-1080-NT fibrosarcoma cells. HT-1080-NT fibrosarcoma viability, CellTiter-Glo ATP luminescence, 48 h. AID 686970. Potency, µM (titrated, usually from 46.1 µM), inactives show top-dose activity, negative = less viability, hits mostly cytotoxic. hit rate 1.6% among 360,000;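 note: NT is the 2HG producing partner of a matched IDH1 knockdown line; 0% = DMSO-treated cells and -100% = media-only wells without cells; nearly all actives have a fitted effect of over 55% in size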
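Viability by CellTiter-Glo luminescence after 48 h compound exposure at 37C of HT-1080-NT cells (750/well, RPMI, 5% FBS). % activity scaled between DMSO wells and medium-only wells, then curve-fitted and categorized by curve class.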
DT40 TDP1 CPT – growth inhibition of DT40 Tdp1-/-;hTDP1 cells with camptothecin (screen for TDP1 inhibitors); Potency, µM (doses to about 46.2 µM), inactives show top-dose activity change, negative = growth inhibition, usual class: inhibitors; chicken DT40 Tdp1-/-;hTDP1 cells + 20 nM CPT, ATP luminescence, 48 h; AID 686979; hit rate 12% among 420,000; note: % is set by controls: 0 for no effect and ±100 for the full control effect; nearly all actives have a fitted effect of over 55% in size
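Chicken DT40 Tdp1-/- cells stably complemented with human TDP1 were seeded at 400 cells/well in medium containing 20 nM camptothecin, exposed to pin-transferred compounds, and grown at 37 °C for at least 48 hr. Viability was read as ATP luminescence.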
An asterisk follows results filed as active; ? = inconclusive; nt = no result shown; [ ] = dose if it differs, or a comment. Calls come from the whole dose curve; as a rule, active = well fitted curve in the direction sought with a large enough effect; inconclusive = small, poorly fitted or top-dose-only effect, or another doubt; inactive = no such curve, though single readings can be large; an effect the other way counts as inactive or inconclusive. Potency is the fitted concentration of half-maximal effect.

SMILES	HT1080 IDH1KD tx	HepG2 viability	TGFb inhibitor	TDP1 cell noCPT	HT1080-NT tox	DT40 TDP1 CPT
O=C(CN1C(=O)c2ccccc2S1(=O)=O)NC1CCCC1	12.2%	-15.9%	-3.6%	-0.4%	-0.9%	-6.9%
CC(C)Oc1ccc(F)cc1-c1cc(C(=O)NCc2ccc(F)cc2)[nH]n1	0.0%	-21.9%	?	?	-23.7%	25.9µM*
COc1ccccc1-c1nc(SCC(=O)c2ccccc2)n[nH]1	nt	-7.7%	-19.8%	16.4µM*	nt	?
COc1ccc(C2CC(=O)N(Cc3ccc(F)cc3)c3ccccc3S2)cc1OC (stereo not drawn)	nt	2.9%	-0.6%	nt	nt	nt
COc1ccccc1/C=C/[C@@H]1C[C@H]2CN(Cc3cccc(Cl)c3)C(=O)[C@]23CCCN13	-16.9%	0.1%	?	20.6µM*	-11.8%	10.3µM*
O=C(COC(=O)CNC(=O)c1ccccc1)NC12CC3CC(CC(C3)C1)C2	-3.2%	-34.7%	-12.6%	-27.4%	-2.6%	-26.6%
CC(=O)c1cccc(NC(=S)NC(=O)CC(C)(C)C)c1	-20.2%	-52.8%	-6.5%	-12.6%	?	-7.9%
S=C1SCN(CC2CC2)CN1CC1CC1	-9.9%	-10.0%	11.2µM*	4.61µM*	?	0.581µM*
CCc1cc2cc(C)cc(C)c2nc1SCC(=O)N1CCCC1	2.5%	6.5%	2.4%	?	0.8%	29.1µM*
Cc1ccc(Cc2nnc(SCC(=O)Nc3ccccc3)[nH]c2=O)cc1	2.8%	-1.3%	?	-3.2%	6.9%	?
C/C(=N/NC(=O)c1cccs1)c1c(C)[nH]n(-c2nc3ccccc3s2)c1=O	2.59µM*	1µM*	-27.0%	2.31µM*	2.31µM*	3.66µM*
CC(C)N(C(=O)N1CCN(c2ccnc3cc(Cl)ccc23)CC1)C(C)C	-20.7%	0.6%	0.0%	9.2µM*	-20.9%	11.6µM*
CC(C)(C)c1ccc(OCC(=O)N(Cc2cccs2)C2CCS(=O)(=O)C2)cc1 (stereo not drawn)	-14.8%	-15.8%	-4.7%	?	0.0%	16.4µM*
Cc1ccsc1CCN1C(=O)N(c2ccccc2)C(=O)C1CC(=O)Nc1ccc(F)cc1 (stereo not drawn)	nt	-38.8%	?	14.6µM*	nt	?
CCN(CC)c1nc(C#N)nc(N(CC)CC)n1	-1.1%	1.5%	-0.4%	-15.6%	1.3%	?
Cc1ccc(-n2cnc3c(=O)[nH]cnc32)cc1[N+](=O)[O-]	7.5%	-31.3%	7.7%	-6.8%	-1.1%	-1.0%
CCOC(=O)c1nc(S(C)(=O)=O)ncc1Cl	6.31µM*	11.2µM*	?	3.66µM*	8.91µM*	4.11µM*
COC(=O)c1ccccc1NC(=O)c1nc(S(=O)(=O)Cc2ccccc2F)ncc1Cl	nt	4.5%	-1.8%	?	nt	-11.1%
O=S(=O)(c1ccc(Cl)cc1)N1CCN(C(=S)Nc2ccccc2F)CC1	-8.2%	-5.3%	-26.0%	-11.7%	-3.2%	-6.6%
CSc1ccc(/C=C2\C=C(C(O)c3ccc(SC)cc3)c3ccccc32)cc1 (stereo not drawn)	nt	-27.6%	-6.8%	10µM*	nt	10µM*
Cc1cccc(NC(=O)Cn2c(=O)n(Cc3ccccc3)c(=O)c3sc4ccccc4c32)c1	nt	-14.8%	-35.3%	-17.9%	nt	-13.0%
O=[N+]([O-])c1ccc(CN2CC(N3CCN(CC4CC4)CC3)CS2(=O)=O)cc1 (stereo not drawn)	8.2%	24.2%	0.4%	-24.7%	-1.0%	-24.1%
Cn1c(=O)cc(SCC(=O)NCCC2=CCCCC2)c2ccc(Cl)cc21	0.4%	4.0%	8.6%	-21.0%	-4.3%	-28.2%
O=c1cc(Nc2ccc3c(c2)OCCO3)[nH]c(=O)n1-c1ccc(Cl)cc1	0.9%	-0.6%	4.4%	18.4µM*	-3.9%	23.1µM*
COCCNC(=S)N/N=C(\C)c1ccc(Cl)c(Cl)c1	10.8%	-58.2%	8.91µM*	20.6µM*	10.6%	23.1µM*
SMILES	HT1080 IDH1KD tx	HepG2 viability	TGFb inhibitor	TDP1 cell noCPT	HT1080-NT tox	DT40 TDP1 CPT
CC1(C(=O)NCc2ccc(C(F)(F)F)cc2)CCN1Cc1ccccc1OC(F)F (stereo not drawn)	?	-40.1%	?	23.1µM*	-14.6%	?
Cc1cc(F)ccc1NC(=O)Cn1c(=O)ccc2cc(S(=O)(=O)N3CCC(C)CC3)ccc21	nt	-7.4%	-2.6%	-17.2%	nt	-9.1%
CN(C)CCNc1nc2sc3c(c2c(=O)n1-c1ccccc1)CCCCC3	?	14.1µM*	-18.2%	?	?	2.4%
FC(F)(F)COc1cc(-c2nnc(SCc3ccccc3)n2Cc2ccco2)cc(OCC(F)(F)F)n1	-3.3%	-27.6%	0.0%	29.1µM*	-7.0%	?
COc1ccc2c(c1)c(/C=N/Nc1ccc(C(=O)O)cc1)c(C)n2C	10.7%	-2.0%	22.6%	-15.3%	11.5%	10.0%
O=C(N/N=C/c1ccc(Cl)c([N+](=O)[O-])c1)c1cc(-c2ccccc2)nc2ccccc12	8.7%	-3.1%	-7.2%	7.31µM*	-0.9%	6.51µM*
COc1cccc(NC(=O)C(=O)NCCc2ccc(F)cc2)c1	16.6%	20µM*	-10.4%	-17.1%	6.7%	0.1%
COc1ccc(OCC(=O)Nc2cc3c(cc2C(=O)O)OCCCO3)cc1	-1.0%	13.4%	6.9%	13.1%	7.7%	-12.2%
Cc1ccc(CNC(=O)Cn2nnc3ccccc3c2=O)cc1	14.4%	5.8%	19.6%	-4.4%	5.0%	0.2%
Cc1cc(C)c(Cn2c3ccccc3c3cnn(CC(=O)NCCCc4ccccc4)c(=O)c32)c(C)c1	nt	-9.3%	-11.7%	20.6µM*	nt	18.4µM*
COc1ccccc1-c1cnn2c(NC3CCCC3)cc(C)nc12	0.0%	2.4%	-9.8%	20.6µM*	16.6%	29.1µM*
O=[N+]([O-])c1c(NCCO)cc(N2CCCCCC2)c2nonc12	2.4%	-8.1%	10.6%	-24.5%	4.4%	6.6%
Oc1ccc2cc(Br)ccc2c1CN1CCCC1	-13.5%	-28.7%	?	23.1µM*	-12.6%	28.2%
COc1ccc(NC(=O)c2ccc3c(c2)CCN3S(=O)(=O)c2ccccc2)c(OC)c1	3.7%	-63.0%	-4.3%	?	-0.4%	?
CCN1CCN(CCNC(=O)CCCn2nc(C)c3c(C)n(-c4ccc(C)cc4)nc3c2=O)CC1	13.8%	3.9%	-5.6%	?	12.5%	-10.9%
CC(=O)Oc1ccc(Cn2c(C)c(C(=O)NCc3ccccc3C(F)(F)F)sc2=O)cc1	-19.5%	-15.5%	-20.7%	?	?	?

Bioassay records deposited in PubChem BioAssay by National Center for Advancing Translational Sciences (NCATS).
